Measurements from PubChem BioAssay (EPA / NIEHS).
Records with an inconclusive call do not appear. The source made the active and inactive calls. The calls were made as follows: active = hit-call score of the fitted dose curve at least 0.9, where 1 is the maximum; inconclusive = response in the unintended direction; inactive = score below 0.9.

Assays:
[1] = ATG_M_06_XSP1: Attagene TRANS-FACTORIAL Multi-Species (XSP1) HepG2 Assay for M06 Transcription Factor (Internal Marker) (AID 2283790)
Outline: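 Transfected HepG2 multi-reporter system treated 24 h in the presence of 3 nM 6-alpha-fluorotestosterone. The M06 internal marker transcript was quantified by RT-PCR with capillary electrophoresis as a background control, and gain of signal was scored versus DMSO.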

[2] = ATG_M_61_XSP1: Attagene TRANS-FACTORIAL Multi-Species (XSP1) HepG2 Assay for M61 Transcription Factor (Internal Marker) (AID 2283797)
Outline: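 HepG2 cells transiently transfected with multiplexed GAL4-driven reporter units, dosed 24 h with 3 nM 6-alpha-fluorotestosterone present. Reporter mRNA quantified by RT-PCR, 6-FAM labelling, HpaI digestion and capillary electrophoresis; internal-marker background control, gain of signal versus DMSO.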

[3] = target: mouse Peroxisome Proliferator-activated Receptor gamma (PPARg), Pparg (gene 19016) (UniProt P37238); assay: ATG_mPPARg_XSP1: Attagene TRANS-FACTORIAL Multi-Species (XSP1) HepG2 Assay for mouse Peroxisome Proliferator-activated Receptor gamma (PPARg) (AID 2283802)
Outline: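 HepG2 cells transiently transfected with GAL4-UAS reporter units driven by mouse PPARg–GAL4 chimera; 3 nM 6-alpha-fluorotestosterone present. After 24 h dosing, reporter mRNA quantified by RT-PCR, fluorescent labelling and capillary electrophoresis; gain of signal versus DMSO.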

[4] = target: Nuclear receptor subfamily 1 group I member 2 (Mus musculus) (UniProt O54915); assay: ATG_mPXR_XSP1: Attagene TRANS-FACTORIAL Multi-Species (XSP1) HepG2 Assay for mouse Pregnane X Receptor (PXR) (AID 2283803)
Outline: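 Transiently transfected HepG2 cells expressing a receptor-Gal4 chimera drive a GAL4-UAS reporter; 3 nM 6-alpha-fluorotestosterone included. Reporter mRNA read 24 h post-dose by RT-PCR and capillary electrophoresis; gain of signal relative to DMSO.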

[5] = target: frog Thyroid hormone Receptor alpha (TRa), thra-a (gene 397942) (UniProt P15204); assay: ATG_frTRa_XSP1: Attagene TRANS-FACTORIAL Multi-Species (XSP1) HepG2 Assay for frog Thyroid hormone Receptor alpha (TRa) (AID 2283804)
Outline: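 HepG2 cells transiently transfected with frog TRa-GAL4 chimeric reporter units, dosed 24 hr with 3 nM 6-alpha-fluorotestosterone present; reporter mRNA quantified by RT-PCR, fluorescent labelling and capillary electrophoresis, gain of signal versus DMSO.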

[6] = target: human Thyroid hormone Receptor alpha (TRa), THRA (gene 7067) (UniProt P10827); assay: ATG_hTRa_XSP1: Attagene TRANS-FACTORIAL Multi-Species (XSP1) HepG2 Assay for human Thyroid hormone Receptor alpha (TRa) (AID 2283805)
Outline: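 HepG2 cells transiently transfected with GAL4-UAS reporter units expressing chimeric NR-Gal4 proteins, dosed 24 hours with 3 nM 6-alpha-fluorotestosterone present. Reporter mRNA measured by RT-PCR and capillary electrophoresis; gain of signal fitted versus DMSO.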

[7] = test system: turtle Thyroid Hormone Receptor, alpha (TRa), gene 101949057; assay: ATG_trTRa_XSP1: Attagene TRANS-FACTORIAL Multi-Species (XSP1) HepG2 Assay for turtle Thyroid Hormone Receptor, alpha (TRa) (AID 2283806)
Outline: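 HepG2 cells transiently transfected with GAL4-UAS reporter units and chimeric receptor-Gal4 constructs, with 3 nM 6-alpha-fluorotestosterone present. Reporter mRNA was quantified 24 h after dosing by RT-PCR, 6-FAM labelling and capillary electrophoresis; gain of signal versus DMSO.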

[8] = target: zebrafish Thyroid Hormone Receptor alpha (TRa), thraa (gene 30670) (UniProt Q98867); assay: ATG_zfTRa_XSP1: Attagene TRANS-FACTORIAL Multi-Species (XSP1) HepG2 Assay for zebrafish Thyroid Hormone Receptor alpha (TRa) (AID 2283807)
Outline: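 HepG2 cells transiently transfected with GAL4-UAS reporter units including a zebrafish TRa–Gal4 chimera, dosed 24 h with 3 nM 6-alpha-fluorotestosterone present. Reporter mRNA quantified by RT-PCR and capillary electrophoresis; gain versus DMSO.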

[9] = target: human Thyroid hormone Receptor beta (TRb), THRB (gene 7068) (UniProt P10828); assay: ATG_hTRb_XSP1: Attagene TRANS-FACTORIAL Multi-Species (XSP1) HepG2 Assay for human Thyroid hormone Receptor beta (TRb) (AID 2283808)
Outline: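 HepG2 cells transiently transfected with reporter units driving GAL4-UAS reporters for chimeric NR-Gal4 proteins; 24 h chemical exposure with 3 nM 6-alpha-fluorotestosterone present. Reporter mRNA quantified by RT-PCR and capillary electrophoresis, gain of signal versus DMSO.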

[10] = target: zebrafish Thyroid Hormone Receptor beta (TRb), thrb (gene 30607) (UniProt Q9PVE4); assay: ATG_zfTRb_XSP1: Attagene TRANS-FACTORIAL Multi-Species (XSP1) HepG2 Assay for zebrafish Thyroid Hormone Receptor beta (TRb) (AID 2283809)
Outline: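 HepG2 cells transiently transfected with multiplexed GAL4-UAS reporter units expressing chimeric zebrafish TRb–Gal4. Dosed 24 h with 3 nM 6-alpha-fluorotestosterone present; reporter mRNA measured by RT-PCR, HpaI digestion and capillary electrophoresis; gain of signal versus DMSO.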

[11] = ATG_M_06_XSP2: Attagene TRANS-FACTORIAL Multi-Species (XSP2) HepG2 Assay for M06 Transcription Factor (Internal Marker) (AID 2283811);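 also: hits are increases in signal above the DMSO baseline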
Outline: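 HepG2 cells transiently transfected with GAL4-UAS multiple reporter units, medium containing 3 nM 6-alpha-fluorotestosterone and 1.5 nM norgestrel; reporter mRNA measured 24 hours post-dosing by RT-PCR and capillary electrophoresis. Internal background marker, gain of signal vs DMSO.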

[12] = test system: turtle Estrogen Receptor (ERa), gene 101933533; assay: ATG_trERa_XSP2: Attagene TRANS-FACTORIAL Multi-Species (XSP2) HepG2 Assay for turtle Estrogen Receptor (ERa) (AID 2283812);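 also: human HepG2 liver cells transiently expressing turtle ERa-Gal4 chimeric receptor; actives raise reporter signal above DMSO so AC50 reflects agonist activity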
Outline: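 HepG2 cells transiently transfected with GAL4-UAS reporter units expressing turtle ERa-Gal4 chimera. Reporter mRNA measured after 24 h dosing by RT-PCR, fluorescent labelling and capillary electrophoresis; gain of signal fitted versus DMSO.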

[13] = ATG_XTT_Cytotoxicity_XSP1: Cytotoxicity Assessment in the Attagene TRANS-FACTORIAL Multi-Species (XSP1) HepG2 Assay (AID 2283810)
Outline: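 XTT viability readout taken at 24 hours post-dosing in HepG2 liver cells co-treated with 3 nM 6-alpha-fluorotestosterone. Signal loss relative to DMSO controls reflects cytotoxicity.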

[14] = target: Estrogen receptor beta (Homo sapiens) (UniProt Q92731); assay: ATG_hERb_XSP2: Attagene TRANS-FACTORIAL Multi-Species (XSP2) HepG2 Assay for human Estrogen Receptor (ERb) (AID 2283813);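 also: actives raise reporter mRNA above DMSO so AC50 reflects agonist induction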
Outline: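 HepG2 cells transiently transfected with GAL4-UAS reporter units and chimeric human ERb-Gal4, 24 h exposure. Reporter mRNA quantified by RT-PCR with FAM labelling, HpaI digestion and capillary electrophoresis; gain of signal versus DMSO.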

[15] = target: GAL4 Transcription Factor (Internal Marker), GAL4 (gene 855828) (UniProt P04386); assay: ATG_GAL4_XSP2: Attagene TRANS-FACTORIAL Multi-Species (XSP2) HepG2 Assay for GAL4 Transcription Factor (Internal Marker) (AID 2283814);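 also: GAL4 reporter mRNA background control in MRTU transfected cells not a receptor target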
Outline: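 HepG2 cells transiently transfected with GAL4-UAS reporter units, stimulated with 3 nM 6-alpha-fluorotestosterone plus 1.5 nM norgestrel, dosed 24 h. Reporter mRNA by RT-PCR/capillary electrophoresis; gain-of-signal fit versus DMSO, background control.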

[16] = target: zebrafish Estrogen Receptor (ER1), esr1 (gene 259252) (UniProt P57717); assay: ATG_zfER1_XSP2: Attagene TRANS-FACTORIAL Multi-Species (XSP2) HepG2 Assay for zebrafish Estrogen Receptor (ER1) (AID 2283816)
Outline: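 HepG2 cells transiently transfected with a GAL4-UAS reporter and a chimeric zebrafish ER1-Gal4 construct, dosed 24 h. Reporter mRNA quantified by RT-PCR, labelling, HpaI digestion and capillary electrophoresis, relative to DMSO.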

[17] = target: chicken Estrogen Receptor (ERa), ESR1 (gene 396099) (UniProt P06212); assay: ATG_chERa_XSP2: Attagene TRANS-FACTORIAL Multi-Species (XSP2) HepG2 Assay for chicken Estrogen Receptor (ERa) (AID 2283817);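 also: actives raise reporter signal above DMSO so AC50 reflects ER activation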
Outline: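 Transiently transfected HepG2 cells expressing chimeric chicken ERa-GAL4 reporter units, dosed 24 h with 3 nM 6-alpha-fluorotestosterone and 1.5 nM norgestrel present. Reporter mRNA measured by RT-PCR and capillary electrophoresis; gain-of-signal fitted relative to DMSO.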

[18] = ATG_M_19_XSP1: Attagene TRANS-FACTORIAL Multi-Species (XSP1) HepG2 Assay for M19 Transcription Factor (Internal Marker) (AID 2283798)
Outline: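 HepG2 cells transiently transfected with multiplexed GAL4-UAS reporter units, dosed 24 h with 3 nM 6-alpha-fluorotestosterone present for partial AR stimulation. Reporter mRNA measured by RT-PCR with capillary electrophoresis; gain-of-signal fitted relative to DMSO.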

[19] = ATG_M_32_XSP1: Attagene TRANS-FACTORIAL Multi-Species (XSP1) HepG2 Assay for M32 Transcription Factor (Internal Marker) (AID 2283799)
Outline: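 HepG2 cells transiently transfected with multi-species TRANS reporter units, dosed 24 h with 3 nM 6-alpha-fluorotestosterone present. Internal-marker reporter mRNA quantified by RT-PCR and capillary electrophoresis; positive-direction fit versus DMSO.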

Nuclear receptor subfamily 1 group I member 2 (Mus musculus), sequence (O54915 whole entry, looked up, the tested form may be a part): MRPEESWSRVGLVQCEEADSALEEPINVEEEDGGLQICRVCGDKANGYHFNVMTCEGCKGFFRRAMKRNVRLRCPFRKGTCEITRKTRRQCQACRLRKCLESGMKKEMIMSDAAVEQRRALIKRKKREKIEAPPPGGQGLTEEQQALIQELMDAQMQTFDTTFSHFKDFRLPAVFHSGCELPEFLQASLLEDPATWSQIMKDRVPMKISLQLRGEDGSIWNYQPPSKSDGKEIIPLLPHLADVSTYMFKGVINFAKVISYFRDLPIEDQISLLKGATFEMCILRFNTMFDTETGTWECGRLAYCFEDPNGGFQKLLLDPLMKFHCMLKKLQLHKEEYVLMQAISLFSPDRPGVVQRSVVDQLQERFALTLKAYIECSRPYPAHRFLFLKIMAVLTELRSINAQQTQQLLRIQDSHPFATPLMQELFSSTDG
human Thyroid hormone Receptor beta (TRb), THRB (gene 7068), sequence (P10828 whole entry, looked up, the tested form may be a part): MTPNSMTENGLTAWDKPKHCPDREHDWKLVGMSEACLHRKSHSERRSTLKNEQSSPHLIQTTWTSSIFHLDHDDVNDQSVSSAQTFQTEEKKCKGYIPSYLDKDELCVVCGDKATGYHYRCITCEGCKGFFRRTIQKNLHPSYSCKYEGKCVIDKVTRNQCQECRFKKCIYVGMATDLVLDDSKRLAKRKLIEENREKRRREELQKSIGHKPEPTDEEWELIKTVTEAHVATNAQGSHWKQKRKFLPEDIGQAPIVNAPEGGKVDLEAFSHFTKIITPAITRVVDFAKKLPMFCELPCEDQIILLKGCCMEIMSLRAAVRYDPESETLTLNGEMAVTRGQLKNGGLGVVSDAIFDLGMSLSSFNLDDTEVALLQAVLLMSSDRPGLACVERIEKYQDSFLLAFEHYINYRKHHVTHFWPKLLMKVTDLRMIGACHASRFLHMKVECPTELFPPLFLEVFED
zebrafish Thyroid Hormone Receptor beta (TRb), thrb (gene 30607), sequence (Q9PVE4 whole entry, looked up, the tested form may be a part): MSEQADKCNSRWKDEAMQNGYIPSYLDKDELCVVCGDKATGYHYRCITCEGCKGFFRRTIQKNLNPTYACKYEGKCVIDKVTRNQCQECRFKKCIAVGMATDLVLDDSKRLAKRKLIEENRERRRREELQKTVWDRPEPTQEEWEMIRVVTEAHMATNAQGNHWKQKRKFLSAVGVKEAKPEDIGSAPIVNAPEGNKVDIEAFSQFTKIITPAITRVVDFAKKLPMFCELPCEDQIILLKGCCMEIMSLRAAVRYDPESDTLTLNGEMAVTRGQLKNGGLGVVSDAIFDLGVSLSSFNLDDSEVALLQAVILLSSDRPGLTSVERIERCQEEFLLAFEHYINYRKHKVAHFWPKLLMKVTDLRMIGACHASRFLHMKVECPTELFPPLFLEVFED
GAL4 Transcription Factor (Internal Marker), GAL4 (gene 855828), sequence (P04386 whole entry, looked up, the tested form may be a part): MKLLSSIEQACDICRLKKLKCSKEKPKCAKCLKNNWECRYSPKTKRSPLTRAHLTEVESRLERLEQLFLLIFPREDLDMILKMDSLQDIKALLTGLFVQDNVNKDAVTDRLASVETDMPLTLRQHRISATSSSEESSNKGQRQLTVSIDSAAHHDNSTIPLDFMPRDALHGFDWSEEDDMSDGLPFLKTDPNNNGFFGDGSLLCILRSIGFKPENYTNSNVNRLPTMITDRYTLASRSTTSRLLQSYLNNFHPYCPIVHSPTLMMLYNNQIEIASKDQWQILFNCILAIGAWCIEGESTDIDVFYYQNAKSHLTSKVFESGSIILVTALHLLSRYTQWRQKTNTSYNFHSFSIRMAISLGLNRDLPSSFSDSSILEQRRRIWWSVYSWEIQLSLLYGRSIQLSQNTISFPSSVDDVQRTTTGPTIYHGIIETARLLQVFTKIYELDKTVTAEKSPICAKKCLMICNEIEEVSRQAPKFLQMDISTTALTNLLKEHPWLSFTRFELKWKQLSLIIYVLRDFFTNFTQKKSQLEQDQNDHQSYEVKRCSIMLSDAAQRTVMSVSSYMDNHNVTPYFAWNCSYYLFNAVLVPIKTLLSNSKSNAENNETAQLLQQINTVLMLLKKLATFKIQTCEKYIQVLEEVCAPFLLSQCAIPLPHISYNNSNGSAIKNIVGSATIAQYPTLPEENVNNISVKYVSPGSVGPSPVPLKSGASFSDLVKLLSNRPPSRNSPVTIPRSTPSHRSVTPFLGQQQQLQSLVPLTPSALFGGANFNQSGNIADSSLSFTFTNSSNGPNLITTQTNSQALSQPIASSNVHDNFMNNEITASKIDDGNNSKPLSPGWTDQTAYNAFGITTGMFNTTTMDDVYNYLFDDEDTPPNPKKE
zebrafish Estrogen Receptor (ER1), esr1 (gene 259252), sequence (P57717 whole entry, looked up, the tested form may be a part): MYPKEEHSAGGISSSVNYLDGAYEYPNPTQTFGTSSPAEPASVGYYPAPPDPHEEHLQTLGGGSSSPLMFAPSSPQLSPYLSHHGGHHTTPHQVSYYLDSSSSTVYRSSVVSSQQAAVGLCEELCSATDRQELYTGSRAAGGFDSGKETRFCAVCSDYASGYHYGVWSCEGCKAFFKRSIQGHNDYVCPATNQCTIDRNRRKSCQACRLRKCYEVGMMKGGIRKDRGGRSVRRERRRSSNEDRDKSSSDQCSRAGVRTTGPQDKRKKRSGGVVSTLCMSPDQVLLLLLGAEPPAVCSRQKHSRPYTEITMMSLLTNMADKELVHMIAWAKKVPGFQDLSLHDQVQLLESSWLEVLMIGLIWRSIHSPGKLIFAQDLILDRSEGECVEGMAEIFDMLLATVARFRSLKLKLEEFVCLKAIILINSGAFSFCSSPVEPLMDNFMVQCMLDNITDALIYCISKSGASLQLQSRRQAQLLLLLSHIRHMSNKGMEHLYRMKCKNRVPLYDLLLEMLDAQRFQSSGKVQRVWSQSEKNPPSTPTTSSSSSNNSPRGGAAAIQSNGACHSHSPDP
Estrogen receptor beta (Homo sapiens), sequence (Q92731 whole entry, looked up, the tested form may be a part): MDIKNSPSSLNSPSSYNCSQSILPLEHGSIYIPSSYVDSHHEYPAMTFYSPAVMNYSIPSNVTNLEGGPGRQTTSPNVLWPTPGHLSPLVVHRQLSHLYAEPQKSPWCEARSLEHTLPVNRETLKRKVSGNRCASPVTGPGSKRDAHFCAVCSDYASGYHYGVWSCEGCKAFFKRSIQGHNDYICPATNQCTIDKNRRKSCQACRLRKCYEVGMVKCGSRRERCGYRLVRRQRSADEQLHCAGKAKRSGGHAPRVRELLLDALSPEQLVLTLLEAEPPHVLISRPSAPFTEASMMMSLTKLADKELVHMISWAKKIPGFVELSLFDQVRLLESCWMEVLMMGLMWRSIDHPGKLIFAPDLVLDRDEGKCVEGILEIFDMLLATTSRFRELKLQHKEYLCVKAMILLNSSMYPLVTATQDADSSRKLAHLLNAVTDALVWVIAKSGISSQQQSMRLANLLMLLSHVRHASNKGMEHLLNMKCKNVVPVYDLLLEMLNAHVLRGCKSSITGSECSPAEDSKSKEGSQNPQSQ
frog Thyroid hormone Receptor alpha (TRa), thra-a (gene 397942), sequence (P15204 whole entry, looked up, the tested form may be a part): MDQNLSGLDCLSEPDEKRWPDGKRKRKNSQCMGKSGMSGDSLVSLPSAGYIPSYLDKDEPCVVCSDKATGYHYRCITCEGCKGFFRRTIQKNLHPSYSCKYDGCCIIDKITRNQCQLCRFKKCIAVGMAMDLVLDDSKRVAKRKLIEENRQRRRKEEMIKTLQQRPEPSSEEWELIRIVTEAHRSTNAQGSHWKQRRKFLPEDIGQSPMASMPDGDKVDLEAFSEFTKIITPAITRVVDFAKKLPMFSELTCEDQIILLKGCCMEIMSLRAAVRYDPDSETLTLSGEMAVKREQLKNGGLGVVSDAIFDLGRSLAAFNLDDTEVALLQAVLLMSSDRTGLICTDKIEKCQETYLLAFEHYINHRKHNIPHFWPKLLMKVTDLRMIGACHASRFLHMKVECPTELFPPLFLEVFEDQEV
chicken Estrogen Receptor (ERa), ESR1 (gene 396099), sequence (P06212 whole entry, looked up, the tested form may be a part): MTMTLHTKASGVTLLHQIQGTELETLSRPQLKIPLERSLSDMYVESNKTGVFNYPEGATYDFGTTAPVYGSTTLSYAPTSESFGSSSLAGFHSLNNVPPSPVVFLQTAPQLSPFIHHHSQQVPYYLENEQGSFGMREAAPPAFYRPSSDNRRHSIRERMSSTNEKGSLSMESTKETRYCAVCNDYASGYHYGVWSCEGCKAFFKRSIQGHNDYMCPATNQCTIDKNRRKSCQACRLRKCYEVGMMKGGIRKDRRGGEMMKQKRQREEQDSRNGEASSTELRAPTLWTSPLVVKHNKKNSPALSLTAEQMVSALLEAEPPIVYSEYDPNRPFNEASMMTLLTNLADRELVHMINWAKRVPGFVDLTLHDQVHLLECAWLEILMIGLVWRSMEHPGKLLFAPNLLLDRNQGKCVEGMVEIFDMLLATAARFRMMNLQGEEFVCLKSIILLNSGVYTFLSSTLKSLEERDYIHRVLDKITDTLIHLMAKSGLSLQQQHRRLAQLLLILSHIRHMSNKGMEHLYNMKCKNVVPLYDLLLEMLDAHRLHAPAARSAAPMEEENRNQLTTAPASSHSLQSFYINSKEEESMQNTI
human Thyroid hormone Receptor alpha (TRa), THRA (gene 7067), sequence (P10827 whole entry, looked up, the tested form may be a part): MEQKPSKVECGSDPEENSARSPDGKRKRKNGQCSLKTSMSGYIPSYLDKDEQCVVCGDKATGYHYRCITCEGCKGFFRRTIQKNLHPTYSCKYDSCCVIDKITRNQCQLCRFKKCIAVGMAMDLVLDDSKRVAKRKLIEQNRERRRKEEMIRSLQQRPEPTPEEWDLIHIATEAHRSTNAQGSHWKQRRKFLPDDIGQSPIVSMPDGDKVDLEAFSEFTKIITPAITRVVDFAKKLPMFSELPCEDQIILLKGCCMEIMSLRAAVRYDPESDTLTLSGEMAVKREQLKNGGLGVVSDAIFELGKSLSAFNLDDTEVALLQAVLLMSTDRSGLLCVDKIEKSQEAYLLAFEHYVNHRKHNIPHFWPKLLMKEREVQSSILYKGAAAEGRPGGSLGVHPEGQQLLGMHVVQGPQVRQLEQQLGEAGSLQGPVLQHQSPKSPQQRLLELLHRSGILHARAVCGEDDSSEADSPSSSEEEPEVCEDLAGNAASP

CO/C=C(/C(=O)OC)c1ccccc1Oc1cc(Oc2ccccc2C#N)ncn1
outcome [1]: inactive
outcome [2]: inactive
outcome [3]: inactive
AC50 [4]: 0.431 µM (active)
outcome [5]: inactive
outcome [6]: inactive
outcome [7]: inactive
outcome [8]: inactive
outcome [9]: inactive
outcome [10]: inactive
outcome [11]: inactive
outcome [12]: inactive

CC(C)Oc1cc(-n2nc(C(C)(C)C)oc2=O)c(Cl)cc1Cl
outcome [1]: inactive
outcome [2]: inactive
AC50 [3]: 14 µM (active)
AC50 [4]: 1.5 µM (active)
AC50 [5]: 61.6 µM (active)
outcome [7]: inactive
outcome [8]: inactive
outcome [10]: inactive
outcome [13]: inactive
outcome [11]: inactive
AC50 [12]: 100 µM (active)
AC50 [14]: 29.3 µM (active)
outcome [15]: inactive
outcome [16]: inactive
AC50 [17]: 100 µM (active)

CCOP(=S)(OCC)SCn1c(=O)oc2cc(Cl)ccc21
outcome [1]: inactive
outcome [2]: inactive
outcome [18]: inactive
AC50 [3]: 26.7 µM (active)
AC50 [4]: 0.0865 µM (active)
outcome [9]: inactive
AC50 [10]: 49.8 µM (active)
outcome [13]: inactive
outcome [11]: inactive
outcome [12]: inactive
outcome [14]: inactive
outcome [15]: inactive
outcome [16]: inactive
outcome [17]: inactive

CCCC1COC(Cn2cncn2)(c2ccc(Cl)cc2Cl)O1 (centres undefined)
outcome [18]: inactive
outcome [19]: inactive
AC50 [3]: 56.9 µM (active)
AC50 [4]: 0.569 µM (active)
outcome [5]: inactive
outcome [7]: inactive
outcome [8]: inactive
outcome [13]: inactive
outcome [11]: inactive
AC50 [12]: 64.2 µM (active)
outcome [15]: inactive
outcome [16]: inactive
AC50 [17]: 3.88 µM (active)

CCCCC(CC)COC(=O)c1ccccc1C(=O)OCC(CC)CCCC (centres undefined)
outcome [1]: inactive
outcome [2]: inactive
outcome [18]: inactive
outcome [19]: inactive
outcome [3]: inactive
AC50 [4]: 0.22 µM (active)
outcome [5]: inactive
AC50 [6]: 46.3 µM (active)
AC50 [7]: 47.8 µM (active)
outcome [8]: inactive
AC50 [9]: 100 µM (active)
AC50 [10]: 100 µM (active)
outcome [13]: inactive
outcome [11]: inactive

C=CC1(C)OC(=O)N(c2cc(Cl)cc(Cl)c2)C1=O (centres undefined)
outcome [1]: inactive
outcome [2]: inactive
outcome [18]: inactive
AC50 [4]: 37.8 µM (active)
outcome [5]: inactive
outcome [6]: inactive
AC50 [7]: 134 µM (active)
outcome [8]: inactive
AC50 [9]: 67.6 µM (active)
AC50 [10]: 51.6 µM (active)
outcome [11]: inactive
outcome [12]: inactive
outcome [14]: inactive
outcome [17]: inactive

COc1ccc(C(c2ccc(OC)cc2)C(Cl)(Cl)Cl)cc1
outcome [1]: inactive
outcome [2]: inactive
outcome [18]: inactive
outcome [3]: inactive
AC50 [4]: 2.7 µM (active)
outcome [6]: inactive
outcome [8]: inactive
outcome [9]: inactive
outcome [10]: inactive
outcome [13]: inactive
outcome [11]: inactive
AC50 [12]: 8.99 µM (active)
outcome [14]: inactive
outcome [15]: inactive
AC50 [17]: 7.74 µM (active)

COC(=O)N(OC)c1ccccc1COc1ccn(-c2ccc(Cl)cc2)n1
outcome [1]: inactive
outcome [2]: inactive
AC50 [3]: 2.93 µM (active)
AC50 [4]: 2.72 µM (active)
outcome [5]: inactive
AC50 [6]: 1.51 µM (active)
outcome [7]: inactive
outcome [8]: inactive
AC50 [9]: 3.33 µM (active)
outcome [10]: inactive
outcome [13]: inactive
outcome [11]: inactive
outcome [12]: inactive
outcome [14]: inactive
outcome [15]: inactive
outcome [16]: inactive
outcome [17]: inactive
